Records with an inconclusive call do not appear. Calls of active or inactive are those of the source. Calls follow the shape of the dose curve; as a rule, active = well fitted activation curve with a large enough effect; inconclusive = small, poorly fitted or top-dose-only effect; inactive = no such curve, though single readings can be large or run the other way.
Test: qHTS assay for re-activators of p53 using a Luc reporter: Hit Validation; also: nearly all actives have a fitted effect of over 75% in size; as to activation: 0% is about no effect
Conditions: p53-responsive luciferase reporter cells, luminescence, H1299 line expressing heat-sensitive Ala138Val p53; series mostly up to 46.1 µM; activation: at the top concentration
How it was run: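 H1299 (p53-null) cells stably carrying p53-A138V and a BP100-luciferase reporter, 1000 cells/well, treated 24 h at 37 deg C. Compounds at several concentrations, 1:5 dilution; nocodazole control; luminescence read after 10 min with detection reagent.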
Potency is read from the fitted curve at half-maximal effect.

SMILES	activation	Potency
NC(=NCc1ccccc1)c1cccc([N+](=O)[O-])c1	23.4% (inactive)	–
COc1cc(NC(=O)CSCc2ccc(Cl)cc2)c(C(=O)O)cc1OC	-13% (inactive)	–
CN(C)c1ccc(/C=N/Nc2nncc3ccccc23)cc1	–	0.366 µM (active)
COc1ccc(CCNC2CCC(c3ccccc3)CC2)cc1 (stereo not drawn)	-6.77% (inactive)	–
O=C(NNC(=O)c1cccnc1SCc1cccc([N+](=O)[O-])c1)c1ccccn1	31.8% (inactive)	–
Cc1ccc2nc(-c3ccc(NC(=O)COC(=O)c4ccc(Br)o4)cc3)sc2c1	–	0.0517 µM (active)
COc1ccc(S(=O)(=O)NC2CC(C)(C)NC(C)(C)C2)c2ccccc12	-12% (inactive)	–
COc1ccc(CCC(=O)Nc2ccc(-c3noc(-c4ccc(OC)c(OC)c4)n3)cc2)cc1	28.1% (inactive)	–
O=C(Oc1ccc2ccccc2c1Cl)N1CCCCCC1	–	5.8 µM (active)
O=S(=O)(N/N=C/c1ccccc1OCc1ccc(Cl)cc1)c1ccccc1	-58.3% (inactive)	–
O=C(NCc1ccc(-c2nc3ccccc3s2)cc1)c1cc2ccccc2o1	-4.17% (inactive)	–
COc1cc(N/N=C/c2ccccc2O)ncn1	–	25.9 µM (active)
Cc1cc(C(=O)COC(=O)c2cccc(O)c2)c(C)n1C1CC1	–	0.13 µM (active)
NNc1nc(NCc2ccccc2)nc(N2CCOCC2)n1	-7.29% (inactive)	–
CN(C)c1cccc(C(=O)NNC(=O)CN2C(=O)C3CC=CCC3C2=O)c1 (stereo not drawn)	–	2.31 µM (active)
COCCn1c(C)cc(C(=O)CSc2nc3ccccc3s2)c1C	130% [at 9.22 µM] (inactive)	–
Cc1ccc(C(=O)NCC(=O)N2CCCCCC2)cc1	26% (inactive)	–
O=C(COC(=O)c1ccc(-c2nnc(-c3ccccc3)o2)cc1)c1ccccc1	–	2.91 µM (active)
O=C(Nc1ccc(Br)cn1)c1cccc(-c2cc3ccccc3oc2=O)c1	–	16.4 µM (active)

SMILES	activation	Potency
Cn1c(C(=O)Nc2ccc3c(c2)OCCO3)cc2sccc21	–	5.8 µM (active)
O=C(N/N=C/c1cccs1)c1n[nH]c2c1CCC2	–	0.517 µM (active)
Cc1ccccc1-c1noc(N)c1C#N	8.85% (inactive)	–
O=C(Nc1cccc(O)c1)C(=O)Nc1ccccn1	–	2.31 µM (active)
Nc1nc2ccc(N3CCOCC3)cc2s1	34.4% (inactive)	–
COCCCN(C(C)=O)c1nc(-c2ccc(OC)cc2)cs1	–	2.31 µM (active)
Cc1c(C(=O)NC2=NCCS2)oc2ccccc12	–	0.58 µM (active)
Cc1ccc(C(=O)Nc2nnc(SCC(=O)N3CCCc4ccccc43)s2)cc1	-3.65% (inactive)	–
COc1ccccc1NC(CC(=O)c1ccccc1)C(=O)OCC(=O)c1ccc(C)cc1 (stereo not drawn)	–	0.206 µM (active)
O=C1NCCCc2c1oc1ccc(O)cc21	41% [at 9.22 µM] (inactive)	–
Nc1nonc1-n1nnc(C(=O)N/N=C/c2ccc(Br)cc2)c1CSC1=NCCS1	–	3.66 µM (active)
CCc1nnc(NC(=O)CCC(=O)Nc2ccccc2)s1	2.08% (inactive)	–
CCOC(=O)c1[nH]nc(C(=O)c2ccc(Br)cc2)c1O	-94.3% (inactive)	–
CCOc1ccc2c(c1)C(C)=CC(C)(C)N2S(=O)(=O)c1ccc(NC(C)=O)cc1	38% (inactive)	–
CCOc1ccc(OCc2cccc(C(=O)N3CCCC3)c2)cc1	–	0.517 µM (active)
CCN(CC)C(=O)CSc1ncnc2c(-c3cccs3)nsc12	20.3% (inactive)	–
Cc1ccc(NC2=C(Cl)C(=O)c3ccccc3C2=O)cc1	-89.1% (inactive)	–
O=C(CC(=O)c1ccccc1O)c1cccc(F)c1	22.4% (inactive)	–
O=C(c1ccccc1)n1c(=S)nc2ccccn21	–	0.164 µM (active)

Reference: PubChem BioAssay AID624305 (National Center for Advancing Translational Sciences (NCATS), 2012)
